Data published in PubChem BioAssay (Tox21).
Inconclusive results are not listed. Calls of active or inactive are those of the source. Unless noted, calls come from the whole dose curve.

Tests used:
[1] = qHTS assay to identify small molecule agonists of the NFkB signaling pathway - cell viability counter screen (AID 1159515); note: series mostly up to about 61 µM; % is set by controls: 0 for no effect and ±100 for the full control effect; nearly all actives have a fitted effect of over 55% in size
Procedure, shortened: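 Plate 2,000 NFkB-bla ME-180 cells/well; incubate overnight. Add compounds, 5 hr at 37 C. Add FRET substrate, 1.5 hr RT. Add CellTiter-Glo, 30 min RT; read luminescence.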

[2] = qHTS assay to identify small molecule agonists of the endoplasmic reticulum stress response signaling pathway (AID 1159516; active = well fitted activation curve with a large enough effect in the signal ratio in the repeat runs, not every such curve was filed as active; the % refers to the signal ratio; note: % is set by controls: 0 for no effect and ±100 for the full control effect)
Procedure, shortened: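 Beta-lactamase expression from the ER stress response element in HeLa reporter cells is quantified with the LiveBLAzer B/G FRET substrate, read at 405 nm excitation after 2 hr at room temperature, following 5 hr compound treatment at 37 C.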

[3] = qHTS assay to identify small molecule agonists of the endoplasmic reticulum stress response signaling pathway - cell viability counter screen (AID 1159517); note: series mostly up to about 61 µM; % is set by controls: 0 for no effect and ±100 for the full control effect; nearly all actives have a fitted effect of over 50% in size
Procedure, shortened: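 Cpd-treated ESRE-bla HeLa (5 hr, 37 C) → LiveBLAzer 2 hr RT → CellTiter-Glo 30 min RT → luminescence.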

[4] = target: Nuclear receptor ROR-gamma (Homo sapiens) (UniProt P51449); assay: qHTS assay to identify small molecule antagonists of the retinoid-related orphan receptor gamma (ROR-gamma) signaling pathway (AID 1159521; active = well fitted curve in the direction sought with a large enough effect in the repeat runs; an effect the other way counts as inactive or inconclusive; note: nearly all actives have a fitted effect of over 50% in size; note: potency is the fitted concentration of half-maximal effect;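 for activity change, negative = inhibition: CHO cells with doxycycline inducible ROR-gamma driving an RORE luciferase reporter; top concentration of the series differs between compounds; % is set by controls: 0 for no effect and ±100 for the full control effect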)
Procedure, shortened: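 Test compounds were applied to Tet-on RORγ CHO cells 2 h ahead of doxycycline hyclate (1 uM final). Luciferase reporter activity was quantified by luminescence after 16 h at 37 C and 5% CO2.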

[5] = qHTS assay to identify small molecule agonists of the AP-1 signaling pathway - cell viability counter screen (AID 1159525); note: nearly all actives have a fitted effect of over 55% in size
Procedure, shortened: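 Each titration point was normalised to DMSO and tetra n-octyl ammonium bromide controls. The read was Cell Titer Glo luminescence after 30 min at RT, following 5 h compound exposure of ME-180 AP-1-bla cells at 37 °C.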

[6] = qHTS assay to identify small molecule agonists of the AP-1 signaling pathway (AID 1159526); note: % is set by controls: 0 for no effect and ±100 for the full control effect
[7] = target: Retinoic acid receptor RXR-alpha (Homo sapiens) (UniProt P19793); assay: qHTS assay to identify small molecule agonists of the RXR signaling pathway (AID 1159527); note: % is set by controls: 0 for no effect and ±100 for the full control effect; nearly all actives have a fitted effect of over 35% in size
Sequence of Retinoic acid receptor RXR-alpha (Homo sapiens) (P19793 whole entry, looked up): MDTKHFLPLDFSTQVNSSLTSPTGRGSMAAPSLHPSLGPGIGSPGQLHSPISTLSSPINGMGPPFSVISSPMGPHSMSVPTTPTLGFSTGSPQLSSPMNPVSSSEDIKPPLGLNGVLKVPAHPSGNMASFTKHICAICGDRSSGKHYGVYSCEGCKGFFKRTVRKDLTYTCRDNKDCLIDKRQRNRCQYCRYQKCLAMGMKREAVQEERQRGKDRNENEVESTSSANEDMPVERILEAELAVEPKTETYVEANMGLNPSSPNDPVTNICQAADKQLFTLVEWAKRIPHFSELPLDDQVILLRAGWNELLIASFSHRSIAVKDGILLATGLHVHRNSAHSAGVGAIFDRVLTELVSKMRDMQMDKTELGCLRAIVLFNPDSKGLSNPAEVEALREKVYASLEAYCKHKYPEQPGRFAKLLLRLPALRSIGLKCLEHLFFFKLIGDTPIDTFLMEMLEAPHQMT
Procedure, shortened: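 Using 9-cis retinoic acid as the reference agonist, chemicals were tested in HEK 293T cells […] for 16 hr; substrate loading lasted 2 hr at room temperature.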

[8] = qHTS assay to identify small molecule agonists of the RXR signaling pathway - cell viability counter screen (AID 1159529; active = well fitted curve in the direction sought with a large enough effect in the repeat runs; an effect the other way counts as inactive or inconclusive; note: series mostly up to about 77 µM; % is set by controls: 0 for no effect and ±100 for the full control effect; nearly all actives have a fitted effect of over 50% in size)
Procedure, shortened: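 Compounds dissolved in DMSO were pinned onto HEK 293T cells carrying a beta-lactamase reporter under RXR-alpha control and incubated 16 hr. Cytotoxicity was then quantified by CellTiter-Glo luminescence.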

[9] = qHTS assay to identify small molecule antagonists of the vitamin D receptor (VDR) signaling pathway - cell viability counter screen (AID 743225; active = well fitted curve in the direction sought with a large enough effect in the repeat runs; an effect the other way counts as inactive or inconclusive; note: % is set by controls: 0 for no effect and ±100 for the full control effect; nearly all actives have a fitted effect of over 50% in size)
Procedure, shortened: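 Compounds were pinned onto VDR-bla HEK 293T cells together with 1-alpha,25-dihydroxyvitamin D3 at 3 nM final. After 16 h at 37C and 5% CO2 plus the reporter readout, cell viability was measured by CellTiter-Glo luminescence (30 min, room temperature).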

[10] = qHTS assay to identify small molecule antagonists of the retinoid-related orphan receptor gamma (ROR-gamma) signaling pathway - cell viability counter screen (AID 1159520; active = well fitted curve in the direction sought with a large enough effect in the repeat runs; an effect the other way counts as inactive or inconclusive)
Procedure, shortened: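 Tet-on ROR gamma CHO cells (1,000/well) were plated 4 hr, given compounds in DMSO for 2 hr at 37 C, then induced with 1 uM final doxycycline for 16 hr. Viability was read as ATP by CellTiter-Glo luminescence after 30 min.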

CN1CCN(c2cc3c(nn2)Oc2ccccc2N3C)CC1
inactive: outcome [1] | outcome [2] | outcome [3] | activity change, negative = inhibition [4] 55.1% [at 19 µM] | viability change, negative = cytotoxic [5] 4.25% [at 15.8 µM] | activation [6] 0.803% [at 15.8 µM] | activation [7] 10.7% [at 15.8 µM] | activity change, negative = cytotoxicity [8] 1.18% [at 15.8 µM]

CC(CC=O)CC(C)(C)C (configuration not stated)
inactive: outcome [9] | outcome [1] | outcome [2] | outcome [3] | outcome [10] | outcome [5] | outcome [6] | Potency [7] | Potency [8]

CCCCS(=O)(=O)N[C@@H](Cc1ccc(OCCCCC2CCNCC2)cc1)C(=O)O
inactive: outcome [9] | outcome [1] | outcome [2] | outcome [3] | outcome [10] | outcome [6] | Potency [7] | Potency [8]

CC(C)(CCC(=O)O)C(=O)O
inactive: outcome [1] | outcome [2] | outcome [3] | Potency [4] | outcome [5] | outcome [6] | Potency [8]

Cc1ncc(COP(=O)(O)O)c(C=O)c1O
inactive: outcome [9] | outcome [1] | outcome [2] | outcome [3] | outcome [10] | outcome [5] | outcome [6] | Potency [7] | Potency [8]

C1CCC2(CCCCO2)OC1
inactive: outcome [9] | outcome [1] | outcome [2] | outcome [10] | Potency [4] | outcome [5] | outcome [6] | Potency [8]

CCCC(=O)O[C@]1(C(=O)CC)CC[C@H]2[C@@H]3CCC4=CC(=O)CC[C@]4(C)[C@H]3[C@@H](O)C[C@@]21C
active: Potency [4] 10.6 µM
inactive: outcome [9] | outcome [1] | outcome [2] | outcome [10] | outcome [5] | outcome [6] | Potency [7]

C[C@@H]1C[C@H]2[C@@H]3C[C@H](F)C4=CC(=O)C(Cl)=C[C@]4(C)[C@@]3(F)[C@@H](O)C[C@]2(C)[C@@]1(O)C(=O)CO
inactive: outcome [9] | outcome [1] | outcome [2] | outcome [10] | outcome [5] | outcome [6] | Potency [7] | Potency [8]

COc1cc(C(=O)OC(COCCC(C)C)CN2CCOCC2)cc(OC)c1OC (configuration not stated)
inactive: outcome [9] | outcome [1] | outcome [2] | outcome [10] | Potency [4] | outcome [5] | outcome [6] | Potency [7] | Potency [8]

CCCCCCCCCCCCCCC(=O)O
inactive: outcome [9] | outcome [1] | outcome [2] | outcome [10] | Potency [4] | outcome [5] | outcome [6] | Potency [7] | Potency [8]

COC(=O)C1=C(C)NC(C)=C(C(=O)OC(C)C)C1c1cccc2nonc12 (configuration not stated)
inactive: outcome [9] | outcome [1] | outcome [2] | Potency [4] | outcome [5] | outcome [6] | Potency [7] | Potency [8]

C=CC(C)(CCC=C(C)C)OC(=O)CC (configuration not stated)
inactive: outcome [9] | outcome [1] | outcome [2] | outcome [10] | Potency [4] | outcome [5] | outcome [6] | Potency [7] | Potency [8]

CCCCOCCOC(=O)COc1cc(Cl)c(Cl)cc1Cl
inactive: outcome [9] | outcome [1] | outcome [2] | outcome [10] | Potency [4] | outcome [5] | outcome [6] | Potency [7] | Potency [8]

O=C1NC(=O)C2CC=CCC12 (configuration not stated)
inactive: outcome [9] | outcome [1] | outcome [2] | outcome [10] | outcome [6] | Potency [7] | Potency [8]

CC(=O)c1ccccc1[N+](=O)[O-]
inactive: outcome [9] | outcome [1] | outcome [2] | outcome [10] | outcome [5] | outcome [6] | Potency [7] | Potency [8]

Cc1ccc(-c2ncc(Cl)cc2-c2ccc(S(C)(=O)=O)cc2)cn1
inactive: outcome [1] | outcome [2] | outcome [10] | Potency [4] | outcome [5] | outcome [6] | Potency [7] | Potency [8]

CC(C)CC(C)(N)C#N (configuration not stated)
inactive: outcome [9] | outcome [1] | outcome [2] | Potency [4] | outcome [5] | outcome [6] | Potency [7] | Potency [8]

CC(COc1ccccc1)NN (configuration not stated)
inactive: outcome [9] | outcome [1] | outcome [2] | outcome [3] | outcome [5] | outcome [6] | Potency [8]

CCCCCCCCCCCCCCCCCCO
inactive: outcome [9] | outcome [1] | outcome [2] | outcome [10] | Potency [4] | outcome [5] | outcome [6] | Potency [7] | Potency [8]

C=C[Si](OC(C)=O)(OC(C)=O)OC(C)=O
inactive: outcome [9] | outcome [1] | outcome [2] | outcome [10] | Potency [4] | outcome [5] | outcome [6] | Potency [7]

CCCCCC(C)N (configuration not stated)
inactive: outcome [9] | outcome [1] | outcome [2] | outcome [10] | Potency [4] | outcome [5] | outcome [6] | Potency [7]

C=CN1CCCCCC1=O
inactive: outcome [1] | outcome [2] | outcome [10] | Potency [4] | outcome [5] | outcome [6] | Potency [7] | Potency [8]

CC(C)c1ccc2ncccc2c1
inactive: outcome [1] | outcome [3] | outcome [10] | Potency [4] | outcome [5] | outcome [6] | Potency [7]

CCOC(=O)C1=NOC(c2ccccc2)(c2ccccc2)C1
inactive: outcome [9] | outcome [1] | outcome [2] | outcome [10] | Potency [4] | outcome [5] | outcome [6] | Potency [7] | Potency [8]

CN1C(C)(C)CC(O)CC1(C)C
inactive: outcome [1] | outcome [2] | outcome [10] | Potency [4] | outcome [5] | outcome [6] | Potency [7] | Potency [8]

CCCCCC(=O)OCCc1ccccc1
inactive: outcome [1] | outcome [2] | outcome [10] | Potency [4] | outcome [5] | outcome [6] | Potency [7] | Potency [8]
